About 2,000 (36%) of roughly 5,500 compounds were called active. Another 18% or so got no clear call; they are omitted. No stated cut-off is given here; in the data, active means normalized growth mostly below about 0.91 (no sharp cut-off); inconclusive means no clear call, values can overlap the other calls; inactive means mostly above about 0.92. Some of the results follow.
Assay: chemical genetic growth profiling, strain panel (AID 1159580);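 further: tested at 20 µM; growth read once vehicle control cultures reached saturation at 30 °C; 1 = growth at the plate median or of vehicle wells; lower values mean less growth of the strain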
Conditions: growth OD
[1] = S. cerevisiae deletion strains, locus YAL013W, strain DEP1, hits give low values
[2] = S. cerevisiae deletion strains, locus YBR229C, strain ROT2, hits give low values
[3] = S. cerevisiae deletion strains, locus YDL101C, strain DUN1, hits give low values
[4] = S. cerevisiae deletion strains, locus YDL134C, strain PPH21, hits give low values
[5] = S. cerevisiae deletion strains, locus YEL061C, strain CIN8, hits give low values
[6] = S. cerevisiae deletion strains, locus YHR030C, strain SLT2, hits give low values
[7] = S. cerevisiae deletion strains, locus YJR043C, strain POL32, hits give low values
[8] = S. cerevisiae deletion strains, locus YLR039C, strain RIC1, hits give low values
[9] = S. cerevisiae deletion strains, locus YLR262C, strain YPT6, hits give low values
[10] = S. cerevisiae deletion strains, locus YNL153C, strain GIM3, hits give low values
[11] = S. cerevisiae deletion strains, locus YPL241C, strain CIN2, hits give low values

Measured: normalized growth

O=C(/C=N\Nc1ccccc1)Nc1ccccc1C(=O)O
active: S. cerevisiae deletion strains, locus YGR078C, strain PAC10, hits give low values 0.92 | [8] 0.297 | S. cerevisiae deletion strains, locus YLR085C, strain ARP6, hits give low values 0.666 | [9] 0.242 | [11] 0.792
inactive: [1] 0.975 | [2] 0.98 | [3] 0.99 | [4] 0.99 | S. cerevisiae deletion strains, locus YDR150W, strain NUM1, hits give low values 0.883 | [5] 0.986 | S. cerevisiae deletion strains, locus YGR229C, strain SMI1, hits give low values 1.02 | [6] 0.716 | S. cerevisiae deletion strains, locus YHR087W, strain rtc3, hits give low values 0.92 | S. cerevisiae deletion strains, locus YJL187C, strain SWE1, hits give low values 0.983 | [7] 0.989 | S. cerevisiae deletion strains, locus YJR075W, strain HOC1, hits give low values 0.953 | S. cerevisiae deletion strains, locus YLR058C, strain SHM2 (second series), hits give low values 0.97 | S. cerevisiae deletion strains, locus YML094W, strain GIM5, hits give low values 0.922 | S. cerevisiae deletion strains, locus YMR219W, strain ESC1, hits give low values 0.976 | [10] 0.965 | S. cerevisiae deletion strains, locus YNL298W, strain CLA4 (second series), hits give low values 0.93 | S. cerevisiae deletion strains, locus YNL322C, strain KRE1, hits give low values 0.982 | S. cerevisiae deletion strains, locus YNR030W, strain Alg12, hits give low values 0.958 | S. cerevisiae deletion strains, locus YPL055C, strain LGE1, hits give low values 0.86 | S. cerevisiae deletion strains, locus YPR135W, strain CTF4, hits give low values 0.812

COC(=O)Oc1ccccc1C(=O)O
inactive: [1] 1.02 | S. cerevisiae deletion strains, locus YBR021W, strain FUR4, hits give low values 0.976 | [2] 1.01 | S. cerevisiae deletion strains, locus YCL029C, strain bik1, hits give low values 1.01 | S. cerevisiae deletion strains, locus YDL035C, strain GPR1, hits give low values 0.995 | S. cerevisiae deletion strains, locus YDL074C, strain BRE1, hits give low values 1.04 | [3] 1.02 | [4] 0.991 | S. cerevisiae deletion strains, locus YDL185W, strain tfp1, hits give low values 1.01 | S. cerevisiae deletion strains, locus YDL192W, strain arf1, hits give low values 1.02 | S. cerevisiae deletion strains, locus YDR101C, strain arx1, hits give low values 1.01 | S. cerevisiae deletion strains, locus YDR162C, strain NBP2, hits give low values 0.99 | S. cerevisiae deletion strains, locus YDR318W, strain mcm21, hits give low values 1.01 | S. cerevisiae deletion strains, locus YDR388W, hits give low values 1.01 | S. cerevisiae deletion strains, locus YDR502C, strain sam2, hits give low values 1.01 | [5] 1.01 | S. cerevisiae deletion strains, locus YER110C, hits give low values 1.03 | S. cerevisiae deletion strains, locus YER155C, strain BEM2, hits give low values 1.01 | S. cerevisiae deletion strains, locus YER167W, strain BCK2, hits give low values 1.01 | S. cerevisiae deletion strains, locus YGL078C, strain dbp3, hits give low values 1.01 | S. cerevisiae deletion strains, locus YGL086W, strain mad1, hits give low values 1.01 | S. cerevisiae deletion strains, locus YGL248W, strain PDE1, hits give low values 1.01 | S. cerevisiae deletion strains, locus YGR135W, strain pre9, hits give low values 1.01 | S. cerevisiae deletion strains, locus YGR252W, strain gcn5, hits give low values 1.01 | [6] 1.01 | S. cerevisiae deletion strains, locus YHR079C, strain IRE1 (second series), hits give low values 1.01 | S. cerevisiae deletion strains, locus YHR094C, strain hxt1, hits give low values 1.02 | S. cerevisiae deletion strains, locus YHR129C, strain ARP1, hits give low values 1.01 | S. cerevisiae deletion strains, locus YHR200W, strain rpn10, hits give low values 1.02 | S. cerevisiae deletion strains, locus YIL066C, strain RNR3, hits give low values 0.987 | S. cerevisiae deletion strains, locus YIL073C, strain SPO22, hits give low values 1.03 | S. cerevisiae deletion strains, locus YIL125W, strain kgd1, hits give low values 1.02 | S. cerevisiae deletion strains, locus YIR030C, strain dcg1, hits give low values 1.01 | S. cerevisiae deletion strains, locus YJL095W, strain BCK1, hits give low values 1.05 | S. cerevisiae deletion strains, locus YJL134W, strain LCB3, hits give low values 1.01 | S. cerevisiae deletion strains, locus YJL168C, strain set2, hits give low values 1.03 | S. cerevisiae deletion strains, locus YJL187C, strain SWE1 (second series), hits give low values 1.02 | [7] 0.983 | S. cerevisiae deletion strains, locus YKL009W, strain mrt4, hits give low values 1.01 | S. cerevisiae deletion strains, locus YKL068W, hits give low values 1 | S. cerevisiae deletion strains, locus YKL085W, strain MDH1 (second series), hits give low values 1.01 | S. cerevisiae deletion strains, locus YKL085W, strain MDH1, hits give low values 1.01 | S. cerevisiae deletion strains, locus YKL190W, strain CNB1, hits give low values 1.02 | S. cerevisiae deletion strains, locus YKR001C, strain vps1, hits give low values 1.01 | [8] 1.02 | S. cerevisiae deletion strains, locus YLR058C, strain SHM2, hits give low values 1.01 | S. cerevisiae deletion strains, locus YLR102C, strain apc9, hits give low values 1.02 | [9] 1.04 | S. cerevisiae deletion strains, locus YLR268W, strain sec22, hits give low values 1.02 | S. cerevisiae deletion strains, locus YLR330W, strain CHS5, hits give low values 1.01 | S. cerevisiae deletion strains, locus YLR342W, strain FKS1 (second series), hits give low values 0.995 | S. cerevisiae deletion strains, locus YLR371W, strain rom2, hits give low values 1.02 | S. cerevisiae deletion strains, locus YLR418C, strain cdc73, hits give low values 1.06 | S. cerevisiae deletion strains, locus YML016C, strain PPZ1, hits give low values 0.999 | S. cerevisiae deletion strains, locus YML032C, strain rad52, hits give low values 1.01 | S. cerevisiae deletion strains, locus YML124C, strain tub3, hits give low values 1.01 | S. cerevisiae deletion strains, locus YMR078C, strain ctf18, hits give low values 1.02 | S. cerevisiae deletion strains, locus YMR223W, strain ubp8, hits give low values 1.01 | S. cerevisiae deletion strains, locus YMR263W, strain SAP30, hits give low values 1.03 | S. cerevisiae deletion strains, locus YMR307W, strain GAS1, hits give low values 1.06 | S. cerevisiae deletion strains, locus YNL067W, strain RPL9B, hits give low values 1.07 | S. cerevisiae deletion strains, locus YNL128W, strain TEP1, hits give low values 1.02 | [10] 1.03 | S. cerevisiae deletion strains, locus YNL233W, strain BNI4, hits give low values 1.01 | S. cerevisiae deletion strains, locus YNL250W, strain rad50, hits give low values 1.04 | S. cerevisiae deletion strains, locus YNL271C, strain bni1, hits give low values 1.02 | S. cerevisiae deletion strains, locus YNL298W, strain CLA4, hits give low values 1.02 | S. cerevisiae deletion strains, locus YNL307C, strain MCK1, hits give low values 1.02 | S. cerevisiae deletion strains, locus YNR052C, strain pop2, hits give low values 1.02 | S. cerevisiae deletion strains, locus YOL012C, strain htz1 0.797 | S. cerevisiae deletion strains, locus YOL147C, strain pex11, hits give low values 1.02 | S. cerevisiae deletion strains, locus YOR061W, strain CKA2, hits give low values 1.01 | S. cerevisiae deletion strains, locus YOR069W, strain VPS5, hits give low values 1.01 | S. cerevisiae deletion strains, locus YOR136W, strain idh2, hits give low values 1.02 | S. cerevisiae deletion strains, locus YOR144C, strain elg1, hits give low values 1.02 | S. cerevisiae deletion strains, locus YOR184W, strain ser1, hits give low values 1.02 | S. cerevisiae deletion strains, locus YOR316C, strain cot1, hits give low values 1.02 | [11] 1 | S. cerevisiae deletion strains, locus YPR119W, strain clb2, hits give low values 1.02 | S. cerevisiae deletion strains, locus YPR141C, strain kar3, hits give low values 1.03 | S. cerevisiae deletion strains, locus YPR163C, strain tif3, hits give low values 1.01 | S. cerevisiae deletion strains, locus YPR167C, strain met16, hits give low values 1.01 | S. cerevisiae deletion strains, strain wtn01, hits give low values 1.01 | S. cerevisiae strains, strain wild type, hits give low values 1.02
